Source: PubChem
RGS7-Gao reg: regulators of human RGS7-Galphao interaction; AID 1439; Multiplexed bead flow cytometry, RGS7-Galphao binding; actives lie on both sides; P09471; binding response (% of control), % at 10 µM; 220,000 compounds, 0.35% hits; in the data active means binding response below about 49% or above about 150%; inconclusive means no clear call, values can overlap the other calls; inactive means in between;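 further: fluorescent Galphao held in activated GDP-AlF4 state binding bead-coupled RGS7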
Target sequence (P09471 whole entry, looked up): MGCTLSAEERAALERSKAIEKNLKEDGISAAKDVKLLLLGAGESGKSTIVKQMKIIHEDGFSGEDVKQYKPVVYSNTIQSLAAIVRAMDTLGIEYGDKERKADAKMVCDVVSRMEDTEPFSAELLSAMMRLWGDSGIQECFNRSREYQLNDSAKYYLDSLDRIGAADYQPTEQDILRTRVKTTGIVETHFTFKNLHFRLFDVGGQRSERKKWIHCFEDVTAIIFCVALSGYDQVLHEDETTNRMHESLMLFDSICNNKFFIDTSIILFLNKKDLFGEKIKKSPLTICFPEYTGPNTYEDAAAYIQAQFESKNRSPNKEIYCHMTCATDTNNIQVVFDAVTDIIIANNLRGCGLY
RGS4-Gao reg: modulates binding of RGS4 to human Galphao. P09471. Multiplexed bead flow cytometry; actives lie on both sides. binding response (% of control), % at 10 µM. 220,000 compounds, 0.33% hits; in the data active means binding response below about 49% or above about 150%; inactive means in between;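 further: fluorescent Galphao activated with aluminum fluoride binding bead-coupled RGS4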
RGS8-Gao reg: modulates binding of RGS8 to human Galphao; multiplexed bead flow cytometry; actives lie on both sides; response (percent of control binding), % at 10 µM; 220,000 compounds, 0.34% hits; AID 1423; in the data active means response below about 60% or above about 140%; inactive means in between;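 further: Galphao activated as the GDP aluminium fluoride complex binding bead-coupled RGS8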
GSH fluor: GSH bead compound fluorescence profile; 190,000 compounds, 0.25% hits; fluorescence (KMESF) at 10 µM; GSH beads flow cytometry, compound fluorescence 488/530 nm; stronger effect = higher value; in the data active means fluorescence above about 89;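 further: glutathione beads carrying GST-tagged Bcl family fusion proteins plus one bare bead set; values are compound well signal with DMSO vehicle wells as background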
RGS16-Gao HTS: modulates binding between human RGS16 and Galphao; O15492+P09471; bead-based flow cytometry RGS16-Galphao binding, fluorescence; actives lie on both sides; binding response (% of control), % at 10 µM; 220,000 compounds, 0.38% hits; AID 1441;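 further: Galphao activated by GDP with aluminum fluoride before binding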
Avidin bead fluor: avidin bead compound fluorescence profile. Avidin beads, compound fluorescence 488/530 nm, flow cytometry; stronger effect = higher value. fluorescence (KMESF) at 10 µM. 220,000 compounds, 0.38% hits. AID 1775; in the data active means fluorescence above about 47
RGS4-Gao HTS: modulates binding between human RGS4 and Galphao; shares compounds with RGS16-Gao HTS; multiplexed bead flow cytometry, RGS–Galpha-o binding; RGS4–Galpha-o binding response, % at 10 µM; 1,600 compounds, 99% hits;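 further: fluorescently labeled Galpha-o bound to GDP with aluminium fluoride binding biotinylated RGS beads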
Target sequence (P09471 whole entry, looked up): as above
Target sequence (P49798 whole entry, looked up): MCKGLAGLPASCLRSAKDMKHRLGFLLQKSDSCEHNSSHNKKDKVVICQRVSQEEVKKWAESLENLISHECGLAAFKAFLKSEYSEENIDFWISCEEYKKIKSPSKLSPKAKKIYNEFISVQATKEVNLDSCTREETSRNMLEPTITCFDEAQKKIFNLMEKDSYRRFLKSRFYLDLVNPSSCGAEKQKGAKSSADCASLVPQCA
Avidin counter: interferes with biotinylated probe binding to avidin beads; inhibition, % at 10 µM; 1,700 tested, under 10 active; streptavidin beads, fluorescein-biotin binding, flow cytometry; shares compounds with RGS16-Gao HTS;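 active means inhibition above 50%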;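 further: median green fluorescence of gated singlet beads compared with DMSO control wells; 0% = DMSO wells and 100% = complete loss of bead fluorescence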
RGS8-Gao single: RGS8-Galphao interaction regulation, single point confirmation | shares compounds with RGS16-Gao HTS | bead-based flow cytometry RGS8-Galphao binding, fluorescence; actives lie on both sides | binding response (% of control), % at 10 µM | 1,700 compounds, 3% hits; in the data active means binding response below about 72% or above about 130%; inactive means in between;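 further: Galphao activated as GDP AlF4 complex before binding bead RGS8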
RGS7-Gao confirm: RGS7-Galphao interaction regulation, single point confirmation; shares compounds with RGS16-Gao HTS; 1,700 compounds, 7.8% hits; bead-based flow cytometry RGS7-Galphao binding; actives lie on both sides; response (percent of control binding), % at 10 µM; in the data active means response below about 75% or above about 130%; inactive means in between;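 further: fluorescent Galphao activated with GDP and aluminum fluoride binding bead-coupled RGS7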
RGS16-Gao conf: confirmation of regulators of human RGS16-Galphao interaction; shares compounds with RGS16-Gao HTS; response (% of control binding), % at 10 µM; bead-based flow cytometry, RGS16-Galphao binding; actives lie on both sides; AID 1838; 1,700 compounds, 4% hits; in the data active means response below about 74% or above about 130%; inactive means in between;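 further: Galphao activated as the GDP aluminium fluoride complex binding bead-coupled RGS16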
RGS4-Gao confirm: confirmation of regulators of human RGS4-Galphao interaction. shares compounds with RGS16-Gao HTS. RGS4-Galphao binding, multiplexed bead flow cytometry; actives lie on both sides. binding response (% of control), % at 10 µM. 1,700 compounds, 4% hits; in the data active means binding response below about 74% or above about 130%; inactive means in between
RGS19-Gao single: RGS19-Galphao interaction regulation, single point confirmation | shares compounds with RGS16-Gao HTS | bead-based flow cytometry RGS19-Galphao binding; actives lie on both sides | response (percent of control binding), % at 10 µM | 1,700 compounds, 5% hits | AID 1841; in the data active means response below about 50% or above about 160%; inactive means in between;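 further: 100% = no compound control and 0% = blank background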
* = called active by the depositor; ? = inconclusive; · = no result shown; [ ] = remark or other dose. A selection: hits, their analogues and other compounds. The true share with any hit is near 1.2%. Unless noted, how the calls were made is not given here.

SMILES	RGS7-Gao reg	RGS4-Gao reg	RGS8-Gao reg	GSH fluor	RGS16-Gao HTS	Avidin bead fluor	Avidin counter	RGS8-Gao single	RGS7-Gao confirm	RGS16-Gao conf	RGS4-Gao confirm	RGS19-Gao single	others
O=C(CCSc1nnc2ccc3ccccc3n12)Nc1ccc(F)cc1	·	·	·	37	·	·	-2.4	102.5	102.9	101.5	103.8	108.1
FC(F)C(F)(F)c1cc(-c2ccc(Cl)cc2)n[nH]1	?	109.6	104.0	·	108.3	5	·	·	·	·	·	·
O=C(CN1CCN(c2ccccn2)CC1)Nc1ccc(Oc2ccccc2)cc1	97.9	103.9	104.1	18	106.6	13	·	·	·	·	·	·
Cc1ccc(CNC(=O)COC(=O)c2c(C)noc2C)cc1	142.4	156.6*[activator]	131.9	29	142.1	5	0.6	101.5	99.4	100.2	99.6	92.9
O=C(Nc1ccc(F)cc1)NC1(C(=O)NCc2cccs2)CCCCC1	104.1	109.1	105.2	24	125.7	10	·	·	·	·	·	·
CCCCNS(=O)(=O)c1ccc(NC(=O)Cc2ccccc2[N+](=O)[O-])cc1	101.7	103.0	102.0	10	99.7	2	·	·	·	·	·	·
O=c1[nH]c(CN2CCOCC2)nc2ccccc12	93.5	93.9	95.4	13	98.9	19	·	·	·	·	·	·
CC1CCN(S(=O)(=O)c2ccc(S(=O)(=O)NCc3ccccc3)cc2)CC1	97.0	93.0	100.9	44	103.1	4	·	·	·	·	·	·
CCC(C)(C)NC(=O)C(c1cccn1C)N(C(=O)Cn1nnc2ccccc21)c1ccccc1OC (stereo unspecified)	79.2	76.9	68.1	16	24.4*	5	-1.4	96.8	48.4*	78.7	59.9*	59.2	RGS4-Gao HTS=76.9*
CCCCN(C)C(=O)Cn1cnc2sc(C)cc2c1=O	154.9*[activator]	109.4	97.6	21	114.0	110*	·	·	·	·	·	·	RGS4-Gao HTS=109.4*
CCc1cc2c(=O)c(-c3cnn(-c4ccccc4)c3)c(C)oc2cc1OCC(=O)Nc1cccc(C)c1	108.7	109.0	128.7	5	256.8*[activator]	14	-1.3	104.2	93.9	107.0	102.0	134.4	RGS4-Gao HTS=109.0*
COc1cccc(CNC(=O)C2=Cc3cccc(OC)c3OC2)c1	98.3	100.2	103.4	12	102.4	9	·	·	·	·	·	·
COc1ccc2ccccc2c1CN1CCN(Cc2ccccc2)CC1	100.0	101.7	101.4	11	100.0	8	·	·	·	·	·	·
COc1ccc(-c2ocnc2C(=O)Nc2ccccc2N2CCCCC2)cc1	229.9*[activator]	127.9	98.8	16	112.9	221*	·	·	·	·	·	·	RGS4-Gao HTS=127.9*
Cc1ccc(-c2nn[nH]n2)o1	151.2*[activator]	122.9	101.5	10	104.9	81*	1.6	102.6	100.9	103.0	101.1	92.2	RGS4-Gao HTS=122.9*
CC(C)(C)c1ccc(-c2nc(-c3ccncc3)no2)cc1	89.4	81.4	75.0	20	22.9*	3	·	·	·	·	·	·	RGS4-Gao HTS=81.4*
C=CCNS(=O)(=O)c1cccc(C(C)=O)c1	103.2	102.7	103.3	11	106.0	16	·	·	·	·	·	·
Cc1ccc2nc(-c3cccnc3)c(NC3CCCCC3)n2c1	117.0	114.1	121.3	4	203.3*[activator]	13	-1.3	107.0	104.1	109.8	104.3	119.5	RGS4-Gao HTS=114.1*
O=C(COC(=O)c1cc(S(=O)(=O)N2CCc3ccccc3C2)ccc1Cl)NCc1ccco1	95.7	93.9	95.9	4	93.0	6	·	·	·	·	·	·
CCc1ccc(S(=O)(=O)NC(=S)Nc2ccccc2)cc1	93.5	96.4	97.9	12	99.8	6	·	·	·	·	·	·
Cc1ccc2nc(-c3cccnc3)c(Nc3ccccc3C)n2c1	98.5	98.1	99.5	70	98.9	9	·	·	·	·	·	·
O=C1CCCC2=C1C(c1cccs1)n1ncnc1N2 (stereo unspecified)	162.7*[activator]	201.8*[activator]	104.6	25	141.8	80*	-0.6	92.6	60.6*	72.1*	73.6*	40.3*
CSc1cccc(NC(=O)CN(Cc2ccc(Cl)cc2)S(C)(=O)=O)c1	110.2	102.5	104.9	9	118.4	7	·	·	·	·	·	·
CCOc1ccccc1N1CC(C(=O)Nc2ccc3c(c2)OCCO3)CC1=O (stereo unspecified)	?	98.5	101.2	12	101.5	10	·	·	·	·	·	·
O=C(NCc1cccnc1)c1ccc(COc2cccc3ccccc23)o1	46.8*	49.2*	56.4*	18	41.4	3	1.5	102.3	94.6	101.3	99.6	91.0
SMILES	RGS7-Gao reg	RGS4-Gao reg	RGS8-Gao reg	GSH fluor	RGS16-Gao HTS	Avidin bead fluor	Avidin counter	RGS8-Gao single	RGS7-Gao confirm	RGS16-Gao conf	RGS4-Gao confirm	RGS19-Gao single	others
c1ccc(-c2nc3ccccc3[nH]2)nc1	157.5*[activator]	169.9*[activator]	154.4*[activator]	23	167.3	12	-0.3	98.7	101.8	98.6	99.2	109.8
Nc1ccccc1-c1nnc(-c2ccccc2N)n1N	?	100.8	100.2	18	99.2	8	·	·	·	·	·	·
NS(=O)(=O)c1ccc(NC(=S)NCc2ccc(Cl)cc2)cc1	127.2	101.3	86.7	21	70.8	3	·	·	·	·	·	·
O=C(O)CCCC(=O)Nc1cccc2cccnc12	150.8*[activator]	107.3	87.5	20	70.7	89*	1.2	96.3	95.3	99.2	97.8	93.4	RGS4-Gao HTS=107.3*
Fc1ccc(C(Nc2ccccn2)c2c[nH]c3ccccc23)cc1 (stereo unspecified)	132.8	124.5	140.5*[activator]	14	155.6	23	0.4	104.2	102.7	102.4	103.0	110.6	RGS4-Gao HTS=124.5*
Cc1c(/C=N/NC(=O)c2cccnc2)c2ccccc2n1Cc1ccccc1	154.2*[activator]	120.2	105.6	22	115.5	8	3.2	103.1	124.4	106.3	114.2	110.7	RGS4-Gao HTS=120.2*
CSc1ccccc1NC(=O)CN(C)CC(=O)Nc1ccccc1F	98.8	101.2	102.7	5	113.8	2	·	·	·	·	·	·
CS(=O)(=O)c1nc2ccccc2n1Cc1ccccc1	·	·	·	13	·	·	-0.1	99.8	103.1	99.2	104.3	107.7
Cc1ccc(Cl)cc1NC(=O)N(C)CCO	?	108.6	104.6	·	107.5	8	·	·	·	·	·	·
